# About 79,000 compounds went through this panel and 15% of them were active in at least one assay; those are over-represented in the sample as a whole. A number with no mark means an inactive call. Active and inactive are the calls of the source. No stated cut-off is given here; in the data, active means growth inhibition above about 70%; inactive means the rest.
# Assays:
# [1] = NCI Yeast Anticancer Drug Screen. Data for the rad50 strain (AID 155);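 further: 0% = growth of vehicle-only cultures of the same strain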; conditions: S. cerevisiae rad50 strain growth inhibition; at 50.0 µM; active compounds read high
# How it was run: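 Relative growth inhibition (compound vs vehicle) was measured in yeast with a defined repair-gene alteration.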
# [2] = NCI Yeast Anticancer Drug Screen. Data for the mec2-1 strain (AID 157); conditions: S. cerevisiae mec2-1 strain, at 50.0 µM, active compounds read high
# How it was run: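 mec2-1 yeast strain, carrying an alteration in DNA damage repair or cell cycle control, was exposed to compounds; growth inhibition was measured relative to vehicle-treated controls.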
# [3] = NCI Yeast Anticancer Drug Screen. Data for the sgs1 mgt1 strain (AID 161);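 further: 0% = growth of cultures given vehicle only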; conditions: S. cerevisiae sgs1 mgt1 strain, at 50.0 µM, active compounds read high
# How it was run: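 Yeast cells carrying a defined DNA-repair defect were exposed to test compounds. Growth inhibition was measured relative to vehicle-treated controls.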
# [4] = NCI Yeast Anticancer Drug Screen. Data for the cln2 rad14 strain (AID 165);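 further: 0% = growth equal to vehicle treated cultures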; conditions: S. cerevisiae cln2 rad14 strain, at 50.0 µM, active compounds read high
# How it was run: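 Yeast carrying cln2 and rad14 alterations (cell cycle control and DNA damage repair) were exposed to compounds. Growth inhibition was measured against vehicle-treated controls.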
# [5] = NCI Yeast Anticancer Drug Screen. Data for the bub3 strain (AID 167); conditions: S. cerevisiae bub3 mutant strain, at 50.0 µM, active compounds read high
# How it was run: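 Screening used yeast with an engineered genetic alteration affecting cell cycle control. Compound-exposed cultures were compared with vehicle cultures, and reduced growth was taken as inhibition.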
# [6] = NCI Yeast Anticancer Drug Screen. Data for the mlh1 rad18 strain (AID 175); conditions: S. cerevisiae mlh1 rad18 strain growth inhibition; at 50.0 µM; active compounds read high
# How it was run: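 Growth inhibition of the yeast strain was measured after compound exposure and expressed relative to vehicle-treated controls. The strain carries defined defects in DNA damage repair.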
SMILES,growth inhibition [1],growth inhibition [2],growth inhibition [3],growth inhibition [4],growth inhibition [5],growth inhibition [6]
O=C1CCC(N2C(=O)C3C4CCC(CC4)C3C2=O)C(=O)N1 (stereo unspecified),2.75%,-12.9%,-14.9%,-1.65%,-2.65%,-16.2%
CCOC(=O)C/C(O)=C(\N=Nc1nc[nH]c1C(N)=O)C(=O)OCC,1.2%,23.7%,-9.9%,-1.8%,16.1%,-0.65%
CCCCCC/C=C/CCCCCCCC(=O)O,3.15%,-25.1%,5.3%,-9.9%,-1.75%,-16.9%
CC1(C)C/C(=C/c2ccccc2)C(=O)O1,-14.6%,-6.95%,-3.45%,-31.5%,-4.05%,-19.3%
Cc1cnc2cccc(C)c2c1Cl,-29.5%,0.05%,10.3%,-16.4%,8.3%,-3.3%
O/N=C/c1cccc[n+]1Cc1ccccc1,-4%,6.3%,0.95%,-23.9%,4.85%,1.25%
Cc1ccc(C(=N)c2ccccc2Cc2ccccc2)cc1,-14.4%,-10.7%,-12.8%,2.75%,3.9%,-20.3%
CC1=CC(=O)C2=C(C)CCC3C(C)C(=O)OC3C12 (stereo unspecified),-4.2%,-9.85%,-6.75%,10.8%,-3.55%,-60.7%
O=P(O)(O)c1ccc(Cl)cc1,-1.8%,-1.3%,-1.65%,8.7%,8.55%,-9.4%
O=[N+]([O-])c1ccc(N/N=C/c2ccccn2)nc1,8.1%,-6.1%,10.1%,-7.7%,6%,5.4%
[Cl][Eu]([Cl])[Cl],22.4%,17.9%,24.2%,42.9%,34.2%,19.8%
CCOC(=O)Nc1c(O)cccc1N1CCOCC1,-14.1%,6.65%,25.9%,-12.1%,7.4%,-1.25%
CC1(C)COC(c2ccc3ccccc3c2)OC1,26%,10.7%,-6.2%,-21.9%,35.4%,-5.8%
CCOC(=O)Nc1ccc(C2OCCS2)cc1 (stereo unspecified),1.05%,-21.6%,9.45%,-0.65%,-19.8%,10.2%
CN(C)c1ccccc1CN1CCCN(Cc2ccccc2N(C)C)C1c1ccncc1,-16.3%,-10.1%,-12.3%,-0.25%,-16.2%,-1.55%
CC(O)C1C(C(=O)O)C2C(C)OC(=O)C12 (stereo unspecified),-0.6%,-3.4%,-0.8%,52.5%,2.45%,15.5%
Cc1ccc(S(=O)(=O)Nc2ccc3nc(C)oc3c2)cc1,26.4%,-18.1%,44.1%,14.7%,45%,17%
Cc1cc(N=Cc2cccs2)cc(Cl)c1O,21.7%,14.4%,5.05%,12.2%,41.8%,24.8%
COC1CC(C)(NC(=O)C(F)(F)F)C2OC(c3ccccc3)OCC2O1 (stereo unspecified),-25%,-17.7%,-41.4%,-35%,-3.85%,-9.65%
C[C@H]1C[C@](C)(CO)Oc2oc3ccccc3c(=O)c21,4.5%,10.3%,17.4%,4.75%,7.2%,13.1%
CCOC(=O)/C(C#N)=C/Nc1[nH]c(=O)c(C#N)c(-c2ccc(Cl)cc2)c1SC,10.9%,5.8%,-9.35%,-9.2%,2.1%,16.8%

SMILES,growth inhibition [1],growth inhibition [2],growth inhibition [3],growth inhibition [4],growth inhibition [5],growth inhibition [6]
CCOC(=O)Nc1ccc(S(=O)(=O)c2ccc(Nc3ccnc4cc(Cl)ccc34)cc2)cc1,17.1%,10.2%,27.2%,-35.8%,5.45%,47.8%
O=C(COc1ccc(Cl)cc1)N(c1ccccc1)C1CCCCC1,95.9% (active),98.3% (active),97.5% (active),96.2% (active),95.2% (active),96.9% (active)
COc1ccc(NC2CC(C)N(C(=O)c3ccccc3)O2)cc1 (stereo unspecified),-42.1%,-37.2%,-19.1%,12.3%,-21.6%,-19.2%
CSc1nc(Br)nc2c1ncn2C1CC(Oc2ccc(C)cc2)C(COc2ccc(C)cc2)O1 (stereo unspecified),13.4%,4.3%,22.1%,18.6%,17.1%,-23.8%
CC1(C)CS(=O)(=O)C(=O)N1CCC(=O)O,9.8%,15.4%,7.8%,3.85%,6.45%,24.9%
C/C=C(\C)C(=O)OC1C2C(C)=CC(=O)C(O)C2(C)C2C3(O)OCC24C1OC(=O)C(OC(C)=O)C4C(C)C3O (stereo unspecified),91.9% (active),93.3% (active),92.8% (active),91.8% (active),91.7% (active),91.6% (active)
O=[N+]([O-])c1ccc(OCCSc2ccccc2)cc1,9%,33%,55%,12.6%,60.2%,12.8%
Clc1ccccc1C1N2CCCCC2[C@@H]2c3[nH]c4ccccc4c3CCN12 (stereo partly specified),-14.8%,-1.35%,9.25%,9.25%,12.6%,2.4%
CCCCCCCC(=O)Oc1c(Cl)c(Cl)c(C#N)c(Cl)c1C#N,20.9%,-3.55%,11.5%,13.7%,5.8%,25.4%
CCCCCCCCCO/N=C\c1c2c(O)c3c(O)c(C)c4c(c3c1O)C(=O)C(C)(O/C=C\C(OC)C(C)C(OC(C)=O)C(C)C(O)C(C)C(O)C(C)/C=C\C=C(\C)C(=O)N2)O4 (stereo unspecified),-1.15%,19.9%,11.5%,-13.9%,-6.6%,30.8%
C[N+]1(C)CCCC(O)(C(=O)c2ccccc2)C1 (stereo unspecified),-5.2%,-10.3%,-14.3%,6.6%,-2.4%,17.1%
CCOC(=O)NC(C(N)=O)C(N)=O,-0.3%,15.8%,-1.6%,-44%,-13.3%,-2.45%
Nc1c(S(=O)(=O)O)cc(Nc2cccc(S(N)(=O)=O)c2)c2c1C(=O)c1ccccc1C2=O,5.05%,1.1%,-42.4%,-7.65%,-17.1%,24.6%
C[P+](Cc1ccc([N+](=O)[O-])cc1)(c1ccccc1)c1ccccc1,-2.85%,-19.1%,-3.15%,-1.7%,-9.8%,-7.15%
COC(=O)CC1(C(=O)OC)Nc2ccccc2C(=O)O1 (stereo unspecified),2.65%,21.7%,18.8%,-11.1%,-11.1%,2.9%
CCCCCCC(O)CCCCCC,27.4%,-16.4%,26.4%,-24.6%,21.5%,-12.3%
CCC(=O)NCCCCCN1CCCCC1,8.55%,5.35%,9.75%,-15.6%,-1.1%,9.05%
C=CCC12CC(O)C(O)CC1(OC)OC(c1cc(OC)c(OC)c(OC)c1)C2C (stereo unspecified),-1.1%,-8.75%,-8.1%,-4.75%,4.35%,7.9%
CC1c2c(cc(=O)n(C)c2O)C(=O)N1C (stereo unspecified),2.15%,0.7%,-7.85%,-6.2%,-9%,-2.85%
CCOC(=O)C1=C(C)NC(C)=C(C(=O)OCC)C1C,-29.1%,-35.9%,4.5%,-10.5%,-22.1%,-6.8%

# Source: PubChem BioAssay (NCI)
